Measured values published in PubChem BioAssay AID588742 (Southern Research Specialized Biocontainment Screening …, 2011).
Out of some 1,800 compounds screened, about 410 (23%) were called active. These entries were drawn from the full list. Entries with a potency or affinity are not part of this list. Unmarked numbers belong to inactive results. How the calls were made is not given here.

assay: viability of Vero cells under compound – cytotoxicity control for flavivirus capping enzyme inhibitors (AID 588742); details: cytotoxicity counter-screen; series mostly up to 40 µM; viability: at the top concentration

| SMILES | viability |
| --- | --- |
| Nc1cc2nsnc2cc1Br | 86.3% |
| COc1cccc(/C=C2\Oc3cc(OCC(=O)N4Cc5ccccc5C[C@H]4C(=O)O)ccc3C2=O)c1 | 111% |
| O=C(N/N=C/c1ccc(N2CCOCC2)o1)c1cccc([N+](=O)[O-])c1 | 93.5% |
| O=C(O)c1ccc(-n2nc(C(F)(F)F)c3c2-c2ccoc2CC3)cc1 | 83.3% |
| O=C(NNc1cc(Br)c(O)c(Br)c1)c1ccccc1 | 92.3% |
| O=C(O)c1ccccc1-c1ccccc1C(=O)Nc1ccc2c(c1)C(=O)c1ccccc1-2 | 94.3% |
| O=C(Nc1cc(C(=O)Nc2ccccc2C(=O)O)cc(C(=O)Nc2ccccc2C(=O)O)c1)c1ccccc1 | 102% |
| O=C(Nc1ccccc1C(=O)O)c1cccc(C(=O)Nc2ccccc2C(=O)O)c1 | 98.6% |
| O=C(O)CCN1C(=O)/C(=C\c2cccc(OCc3ccccc3)c2)SC1=S | 83.4% |
| O=c1c(C(c2ccc(O)cc2)c2c(O)nc3n(c2=O)CCS3)c(O)nc2n1CCS2 | 102% |
| O=C1CC(=Nc2ccc([N+](=O)[O-])cc2)NN1c1c(Cl)cc(Cl)cc1Cl | 102% |
| CCOC(=O)Cc1cc(=O)c2c(=O)n(-c3ccccc3)[nH]c2[nH]1 | 97.9% |
| CCC1(C)Cc2c(C#N)c(N)sc(=S)c2CO1 (stereo not given) | 90.5% |
| CC(=O)/C(=N/Nc1ccccc1)Sc1nnc(CCc2ccccc2)n1-c1ccccc1 | 97% |
| CCc1nnc(NS(=O)(=O)c2ccc(NC(=S)NC(=O)/C=C/c3ccc(F)cc3)cc2)s1 | 87.5% |
| CCc1nnc(NS(=O)(=O)c2ccc(NC(=S)NC(=O)/C=C/c3ccc(C(C)C)cc3)cc2)s1 | 87.8% |
| CCc1nnc(NC(=O)CCC(=O)N2CCN(c3ccccn3)CC2)s1 | 98.1% |
| CCOC(=O)Nc1sc(NS(=O)(=O)c2ccccc2)nc1C | 93.1% |
| CCC(=O)Nc1ccc2nc3c(=O)[nH]c(=S)[nH]c3nc2c1 | 93.2% |
| C=CCOc1ccc(/C=C2\SC(=S)N(NS(=O)(=O)c3ccc(C)cc3)C2=O)cc1 | 95.5% |
| O=C(CNc1cccc2ccccc12)N/N=C/c1ccc(C(=O)O)cc1 | 93.6% |
| CCC1(c2ccccc2)NC(=S)N(c2cccc(C)c2C)N1 (stereo not given) | 99% |
| O=C(O)/C=C/C(=O)c1ccc2c(c1)NC(=O)CO2 | 98% |
| COc1cc(/C=C2/SC(=S)N(CC(=O)O)C2=O)ccc1OC(=O)c1cccs1 | 99.7% |
| CC(C)C(=O)OC1CCS(=O)(=O)c2sccc21 (stereo not given) | 95.5% |

| SMILES | viability |
| --- | --- |
| CCCc1nc(C)c2c(=O)[nH]c(-c3cc(S(=O)(=O)N4CCN(CC)CC4)ccc3OCC)nn12 | 97.8% |
| CCOc1c(Br)cc(CNc2ccc(N3CCN(C(C)=O)CC3)cc2)cc1OC | 83.5% |
| COc1cccc(CNc2ccc(N3CCCCC3)cc2)c1OC | 87.1% |
| Cc1nn(-c2ccccc2)c(Cl)c1/C=C1\SC(=S)N(CCCCCC(=O)O)C1=O | 87.3% |
| COC(=O)c1c(C)oc2c1cc(NS(=O)(=O)c1ccc(C(=O)O)cc1)c1ccccc12 | 96.5% |
| CCOc1cc(NS(=O)(=O)c2ccccc2)c(OCC)cc1NC(=O)c1ccco1 | 98.2% |
| CCOC(=O)c1c(C)oc2c1cc(NS(=O)(=O)c1ccc(C(=O)O)cc1)c1ccccc12 | 96.6% |
| CC(=O)Nc1ccc(NS(=O)(=O)c2ccccc2)c2ccccc12 | 112% |
| COc1ccccc1/C=C1/C(=O)ON=C1C | 98.1% |
| Cc1ccc(N2C(=O)c3ccccc3C2C(=O)c2ccc(O)cc2O)cc1 (stereo not given) | 84.7% |
| CC1=C(C#N)c2nc(N)c(C#N)c(C)c2/C1=C\c1ccc(OCC(=O)O)c(Cl)c1 | 94.5% |
| NC(=S)c1cc2cc(Br)ccc2oc1=O | 95.1% |
| CC(=O)C(=Cc1cc(C)n(-c2ccccc2)c1C)C(C)=O | 98.5% |
| CCN(CCCNc1cc2c(c(N)c1S(=O)(=O)O)C(=O)c1ccccc1C2=O)c1ccccc1 | 80.3% |
| CCC(=O)Nc1cc(C(=O)O)ccc1Sc1ccc(C)cc1 | 96.3% |
| CCOC(=O)Cc1csc(NC(=O)NC2(C(F)(F)F)Oc3ccccc3O2)n1 | 99.8% |
| O=C(O)CCCN1C(=O)/C(=C/C=C/c2ccco2)SC1=S | 93.8% |
| O=C(O)CCCN1C(=O)/C(=C\c2ccco2)SC1=S | 106% |
| O=S(=O)([O-])CCC[n+]1c(SCCCS(=O)(=O)O)sc2ccc(Cl)cc21 | 104% |
| O=C(O)CSc1nc(-c2ccc(Cl)cc2)nc2c1oc1ccccc12 | 90.5% |
| O=C(O)c1ccccc1NS(=O)(=O)c1cccc(NS(=O)(=O)c2cc(Br)ccc2Br)c1 | 95.6% |
| O=C(NNS(=O)(=O)c1ccc([N+](=O)[O-])cc1)c1ccc2ccccc2c1O | 95.5% |
| O=S(=O)(Nc1ccc(O)c2ccccc12)c1ccc(F)cc1 | 95.8% |
| O=C(O)CSc1c(O)c2ccccc2[nH]c1=O | 105% |
| O=C(O)COc1ccccc1/C=N/Nc1ccc(S(=O)(=O)Nc2ccc(Cl)cc2)cc1[N+](=O)[O-] | 100% |
